# GCN5L2 inh = GCN5L2 (KAT2A) acetyltransferase inhibition. Q92830. GCN5L2 HAT assay, ThioGlo1 CoA-SH fluorescence. Potency, µM (series often up to 58.9 µM), inactives show at the highest dose activity change, negative = inhibition, actives largely listed as inhibitors. 0.21% of 390,000 active
# Target sequence (Q92830 whole entry, looked up): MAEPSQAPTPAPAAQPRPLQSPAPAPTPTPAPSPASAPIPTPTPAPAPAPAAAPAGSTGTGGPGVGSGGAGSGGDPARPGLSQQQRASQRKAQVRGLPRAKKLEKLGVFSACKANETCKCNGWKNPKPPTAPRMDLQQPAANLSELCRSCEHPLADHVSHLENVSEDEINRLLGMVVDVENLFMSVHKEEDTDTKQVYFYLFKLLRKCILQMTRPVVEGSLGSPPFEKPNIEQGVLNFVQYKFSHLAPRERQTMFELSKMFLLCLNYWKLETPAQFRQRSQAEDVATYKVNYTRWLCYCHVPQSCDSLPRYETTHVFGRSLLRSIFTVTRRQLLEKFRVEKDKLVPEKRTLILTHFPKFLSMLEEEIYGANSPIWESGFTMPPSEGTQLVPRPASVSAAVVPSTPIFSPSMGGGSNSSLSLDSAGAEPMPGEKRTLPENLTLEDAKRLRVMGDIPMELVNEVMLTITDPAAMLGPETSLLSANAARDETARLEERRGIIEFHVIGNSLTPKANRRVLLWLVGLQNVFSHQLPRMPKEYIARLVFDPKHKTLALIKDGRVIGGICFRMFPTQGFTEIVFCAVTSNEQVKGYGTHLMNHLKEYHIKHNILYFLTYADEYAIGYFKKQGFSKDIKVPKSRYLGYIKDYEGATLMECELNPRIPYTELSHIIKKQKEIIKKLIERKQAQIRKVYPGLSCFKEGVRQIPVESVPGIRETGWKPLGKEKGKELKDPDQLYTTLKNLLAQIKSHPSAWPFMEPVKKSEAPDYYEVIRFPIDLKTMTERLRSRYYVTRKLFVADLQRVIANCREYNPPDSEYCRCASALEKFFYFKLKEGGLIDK
#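 Compounds, pin-transferred from DMSO stocks, meet 20nM GCN5L2 for 15 min before the reaction begins with H3(1-25) peptide (75uM) and acetyl-CoA (70uM). Thiol-reactive ThioGlo1 reports CoA release over 20 min at room temperature.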
# PLK1 PBD inh = PLK1 (human) polo-box domain binding inhibition; Plk1 PBD binding of FITC phosphopeptide, fluorescence polarization; Potency, µM, without a hit: max response, negative = inhibition, hits mostly inhibitors; 2.8% of 360,000 active; further: series mostly up to about 57 µM; nearly all actives have a fitted effect of over 65% in size
# TDP1 inh = blocks human tyrosyl-DNA phosphodiesterase 1; Q9NUW8; recombinant TDP1, AlphaScreen DNA substrate cleavage; Potency, µM (highest dose often 130 µM), for inactives: at the highest dose activity change, negative = inhibition, usual class: inhibitors; 0.28% of 350,000 active; further: nearly all actives have a fitted effect of over 40% in size
#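 Recombinant human Tdp1 (E. coli-expressed, 1 nM final) preincubated with compounds 15 min at room temperature, then 5'-biotin/3'-phosphotyrosine-FITC DNA substrate (15 nM final) added for 5 min. AlphaScreen beads (10 ug/ml final) added 10 min; cleavage lowers signal.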
# DT40 TDP1 no CPT = qHTS for Inhibitors of human tyrosyl-DNA phosphodiesterase 1 (TDP1): qHTS in cells in absence of CPT. DT40 Tdp1-/- hTDP1 cells, no CPT, ATP luminescence, 48 h. Potency, µM (top dose mostly 46.2 µM), inactives show at the highest dose activity change, negative = growth inhibition, actives largely listed as inhibitors. 15% of 420,000 active; further: nearly all actives have a fitted effect of over 55% in size
#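 Seeded 400 DT40-hTDP1 cells/well (vehicle DMSO, no 20 nM CPT); pinned compounds; ≥48 hr at 37 °C; CellTiter-Glo luminescence as viability measure.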
# TDP1 cell CPT = growth inhibition of DT40 Tdp1-/-;hTDP1 cells with camptothecin (screen for TDP1 inhibitors); 12% of 420,000 active; Potency, µM (top dose mostly 46.2 µM), for the others: at the top dose activity change, negative = growth inhibition, actives largely listed as inhibitors; chicken DT40 Tdp1-/-;hTDP1 cells + 20 nM CPT, ATP luminescence, 48 h; further: nearly all actives have a fitted effect of over 55% in size
#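 Chicken DT40 Tdp1-/- cells stably complemented with human TDP1 were seeded at 400 cells/well in medium containing 20 nM camptothecin, exposed to pin-transferred compounds, and grown at 37 °C for at least 48 hr. Viability was read as ATP luminescence.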
# VDR inhibitor = inhibitors of human vitamin D receptor; P11473; VDR-SRC2-3 peptide fluorescence polarization, 2 h; Potency, µM, for the others: max response, negative = inhibition, actives largely listed as inhibitors; 0.93% of 400,000 active; AID 504847
#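 FP read-out; VDR + SRC2-3 coactivator peptide; 23 nl compound by pintool; 2 h RT incubation; reagents held at 4 deg C, protected from light.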
# Active calls of the source: *; ? = inconclusive; / = no result shown; [ ] = another dose, or the depositor's remark. Rows were chosen to be rich in hits. Some 18% of all compounds tested hit in one or more screens of this group. The call rests on the fitted dose curve; in most records, active means well fitted curve in the direction sought with a large enough effect; inconclusive means small, poorly fitted or top-dose-only effect, or another doubt; inactive means no such curve, though single readings can be large; an effect the other way counts as inactive or inconclusive. On the % scale 0 is the no-effect control and ±100 the full control effect; potency means the concentration at half of the fitted maximal effect.
SMILES,GCN5L2 inh,PLK1 PBD inh,TDP1 inh,DT40 TDP1 no CPT,TDP1 cell CPT,VDR inhibitor
CCOC(=O)c1c(C)oc2c1c(C(c1cccnc1)N1CCN(C)CC1)c(O)c1ccccc12 (stereo not drawn),-7%,/,9%,/,/,/
O=C1c2ccccc2C(=O)N1c1ccc(S(=O)(=O)N2CCOCC2)cc1,/,/,0%,3%,-2%,3%
CCOc1cc(C2NN=C(c3ccccc3)S2)ccc1OCc1ccc(F)cc1 (stereo not drawn),-9%,?,1%,?,?,-1%
COc1ccc(-c2nc(-c3ccccc3)nc(Cl)c2C#N)cc1,-1%,-10%,0%,10µM*,?,8%
Cc1nn(C)cc1/C=N/NC(=O)c1ccc2c(c1)OCO2,19%,1%,0%,-9%,-2%,-1%
COc1ccccc1N1CCN(c2ccc3cc(S(=O)(=O)N4CCCCC4)ccc3n2)CC1,?,0%,4%,7.3µM*,13µM*,-13%
OC(c1cccc(Cl)c1)c1ncc(-c2cccc(C(F)(F)F)c2)[nH]1 (stereo not drawn),/,0%,/,23µM*,?,/
O=C(NCc1ccccc1)C(=O)NCC(c1cccnc1)N1CCN(c2ccccc2)CC1 (stereo not drawn),-13%,/,-12%,13µM*,16µM*,1%
CCCCOc1ccc(NC(=S)Nc2cc(C)nc(SCCCC)n2)cc1,19%,0%,4%,2.9µM*,5.8µM*,13%
COc1ccc(S(=O)(=O)Nc2cccnc2)cc1,-19%,?,1%,7%,-7%,-23%
COc1ccc(CNC(=O)c2cc(C3CC3)nc3c2cnn3C(C)C)cc1,-8%,10%,-3%,?,?,0%
Cc1cc2nc(-c3ccco3)c(Cc3ccccc3C(F)(F)F)n2c(C)c1Br,/,-29%,/,?,?,/
O=C(CNC(=O)Cn1ccc2ccccc2c1=O)NCCCN1CCN(c2cccc(Cl)c2)CC1,-3%,-9%,7%,26µM*,?,-13%
CCN(CC)c1ccc(SS(=O)(=O)O)cc1,-4%,6.7µM*,8%,-28%,-9%,79µM*
COC(=O)C1N[C@@H]([C@@H](NC(=O)COc2ccccc2)C(=O)NCc2ccc(OC)cc2)SC1(C)C (stereo partly drawn),/,-3%,/,?,?,-3%
COc1ccccc1C(=O)Nc1ccc(C(=O)/C=C/c2cccs2)cc1,-6%,-12%,5%,18µM*,?,-1%
CCOC(=O)c1cc(-c2ccccc2)n(CCCC(=O)Nc2ccc(C)cc2Cl)c1C,-9%,/,-5%,?,?,6%
CC(=O)N1CCOc2ccc(S(=O)(=O)N3CCC(C(=O)NCc4ccc(C)cc4)CC3)cc21,-7%,-19%,0%,15%,-3%,3%
Cc1ccc(C)c(-n2ccnc2SCC(=O)Nc2cccc(S(=O)(=O)NC3=NCCC3)c2)c1,-7%,1%,1%[56.1 µM],-17%,-18%,-2%
Cc1ccc(NC(=O)Nc2c(C)n(C)n(-c3ccccc3)c2=O)c(Cl)c1,-3%,/,-4%[12.3 µM],2%,-2%,-6%
C=CCNc1nc2cc(-c3ccc(C(=O)N4CCOCC4)cc3)sc2c(=O)n1C,/,1%,/,?,16µM*,/
CC(=O)NC(=S)Nc1ccc(NC(=O)c2cccs2)cc1,-2%,-14%,5%,?,-13%,-7%
COc1ccc(-c2cn3c(n2)sc2cc(C(=O)Nc4ccc(C)c(C)c4)ccc23)cc1,-11%,/,-5%,?,-28%,25%
Cc1cccc(C(=O)NNC(=O)c2cccc(C)c2)c1,0%,-9%,1%,1%,1%,-14%
Cc1ccc(S(=O)(=O)CCC(=O)OCC(=O)N(C)c2ccccc2)cc1,/,3%,/,-13%,-26%,2%
SMILES,GCN5L2 inh,PLK1 PBD inh,TDP1 inh,DT40 TDP1 no CPT,TDP1 cell CPT,VDR inhibitor
O=C(CC(C(=O)NCc1ccccc1)c1nc2ccccc2c(=O)[nH]1)NCc1ccccc1 (stereo not drawn),-2%,-23%,-3%,-1%,?,-26%
O=C(C1CCCCC1)N(Cc1cccnc1)c1nc2ccc(Cl)cc2s1,-8%,/,5%,?,?,9%
COc1ccc(NC(=O)C(C)Sc2cc(-c3ccccc3)nc(C)n2)cc1Cl (stereo not drawn),-14%,/,-6%,21µM*,21µM*,-1%
COc1ccc(/C=C/C(=O)Nc2cccc(S(=O)(=O)N3CCOCC3)c2)cc1OC,-6%,-6%,9%,16µM*,?,-10%
COC(=O)c1c(NC(=O)/C=C/c2ccc(OC)c(OC)c2)sc2c1CCC2,-3%,/,-2%[12.3 µM],9.2µM*,?,-19%
Cc1ccc(N2C(S)=C(C#N)C(=O)NC2c2cccs2)cc1 (stereo not drawn),-8%,27µM*,3%,13µM*,15µM*,25µM*
CC(C)=CCc1c(O)cc2oc(C)cc(=O)c2c1O,-6%,/,-8%,?,?,1%
COc1ccccc1C1=NOC(COc2ccc3c(C)cc(=O)oc3c2)C1 (stereo not drawn),-15%,10%,1%,0.82µM*,0.82µM*,-9%
CC(=O)Nc1ccc(-c2ccnc3c2CC(C(=O)NCC2CC2)O3)cc1 (stereo not drawn),/,-1%,/,8.2µM*,13µM*,/
COc1cccc(OC)c1C(=O)NC(=S)Nc1ccc2oc(-c3ccncc3)nc2c1,2%,0%,3%,23µM*,26µM*,16%
CCCCC[C@@H](C)N1C[C@@H](COCc2ccccc2)Oc2cc(N3CC[C@@H](N(C)C)C3)ccc2S1(=O)=O,/,-8%,/,23µM*,21µM*,/
C[C@H](CO)N1C[C@H](C)[C@@H](CN(C)S(=O)(=O)c2ccccc2)Oc2ccc(NC(=O)CCN3CCOCC3)cc2C1=O,-1%,-18%,1%,1%,5%,-5%
COC(=O)c1ccc(CN(c2ccc(C(=O)O)c(O)c2)S(=O)(=O)c2ccc(Cl)c([N+](=O)[O-])c2)cc1,-22%,-4%,/,16µM*,16µM*,-21%
CCOC(=O)c1sc(NC(=O)CN2C(=O)NC3(CC(C)CC(C)(C)C3)C2=O)cc1C (stereo not drawn),-14%,-8%,-5%,18µM*,?,-18%
O=C(OCc1ccc([N+](=O)[O-])cc1)c1cc([N+](=O)[O-])ccc1N1CCOCC1,-8%,-20%,9%,23µM*,16µM*,-12%
COc1ccc(CCNC(=O)c2ccc(CS(=O)(=O)c3ccc(Cl)cc3)o2)cc1OC,-7%,-7%,3%,16µM*,23µM*,4%
O=C(O)COc1ccc(CCNS(=O)(=O)c2ccccc2)s1,-9%,/,/,-14%,3%,?
CN(C(=O)Cn1cc([N+](=O)[O-])ccc1=O)C1CCCCC1,-2%,-6%,1%,-11%,-10%,6%
Nc1nc2ccccc2n1CCOc1ccc(Cl)cc1,8%,-20%,/,?,?,-24%
CC(=O)N/C(=C\c1ccccc1)C(=O)OCC(=O)NC1CCS(=O)(=O)C1 (stereo not drawn),2%,-5%,1%,?,-1%,-18%
Fc1ccc(N2CCN(Cc3ccc4c(c3)CN(Cc3cccn3-c3cccnc3)CCO4)CC2)cc1,/,/,/,21µM*,?,/
